Hits are enriched below; roughly 3.6% of the tested compounds scored in any of these assays.
FAS-TE inh – inhibitors of human fatty acid synthase thioesterase domain. inhibition, % at 15 µM. 0.67% of 360,000 active. recombinant FAS-TE, OMFH fluorogenic substrate, fluorescence endpoint. P49327;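 active = compounds whose normalised, plate-corrected inhibition of enzyme fluorescence in the single-dose primary screen is 50% or more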;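 note: 0% = DMSO with enzyme and 100% = substrate without enzyme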
NadD inh – blocks S. aureus nicotinate mononucleotide adenylyltransferase | purified NadD enzyme, colorimetric absorbance read-out | inhibition, % at 20 µM | 0.78% of 360,000 active | AID 602399; in the data active = inhibition above about 26%
CRFR2-BP antag – blocks CRF-induced signaling of the CRF-BP/CRF-R2 complex | inhibition, % at 11.8 µM | 0.59% of 350,000 active | HEK293 CRF-R2/CRF-BP, CRF-induced calcium fluorescence;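 active = inhibition of the ligand-induced calcium signal above about 50% at the single tested concentration, limit read from the data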
Myeloid diff MLP – compounds promoting myeloid differentiation; ER-HoxA9 myeloid progenitors, lysozyme-GFP differentiation, flow cytometry; calls only at 10 µM; 1% of 360,000 active;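 active = normalized GFP-positive differentiation at or above the plate's own cutoff, the solvent-only control mean plus 3 SD; inconclusive = no clear call, values can overlap the other calls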;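 note: cells exposed to compound for four days before flow analysis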
NRP1-CendR mod – modulators of CendR peptide binding to human neuropilin-1; 0.85% of 360,000 active; O14786; AID 602438; FAM-RPARPAR peptide binding to NRP-1, fluorescence polarization; inhibition, % at 25 µM;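 active = inhibition or corrected inhibition above about 18%, plus a signal ratio from 0.5 to 1.5, limit read from the data, passing the limit was not always enough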
* marks the source's active call; other numbers are inactive results; i = inactive; ? = inconclusive; / = not tested or not shown; + = active, no number.

SMILES | FAS-TE inh | NadD inh | CRFR2-BP antag | Myeloid diff MLP | NRP1-CendR mod
Cc1ccc(OCCNC(=O)c2ccccc2OCc2c(C)noc2C)cc1 | 9 | -1 | 1 | i | 13
O=C1c2ccc(-c3ccc(F)cc3OCc3ccccc3)cc2S(=O)(=O)c2cccc(C(=O)N3CCN(c4ncc(Br)cn4)CC3)c21 | 20 | 58* | 3 | i | 3
COc1ccc(OC)c(CN2CCN(S(=O)(=O)c3ccc(NC(C)=O)cc3)CC2)c1 | 0 | 2 | 53* | i | -1
COc1ccc(C)cc1N(C(=O)c1ccco1)C(C(=O)NC1CCCC1)c1ccc(N2CCOCC2)cc1 (stereo not drawn) | 4 | -1 | -5 | + | -5
CCSc1nc(C)c(C(C)=O)cc1C#N | 13 | 0 | 40 | i | 11
Cc1cccc(-c2c(NC(=O)c3ccco3)oc3c(C)cccc3c2=O)c1 | -2 | -6 | -7 | + | 5
O=C(Nc1ccccc1)c1ccc(S(=O)(=O)N2CCCC2)cc1 | -8 | -8 | 11 | i | 0
O=C(NCc1cccc(C(F)(F)F)c1)c1cccc2c1C(=O)c1ccc(N3CCC(Cc4ccccc4)CC3)cc1S2(=O)=O | -87 | 23 | -49 | + | 146
COc1ccc(CN2CCCCC2C)cc1C (stereo not drawn) | -13 | -2 | 60* | i | 13
COc1ccccc1-c1c(NC(=O)C(C)C)n(C)c2ccccc2c1=O | -2 | 0 | 106* | i | -5
O=C(NCc1ccccc1)C1CCC1 | -11 | 1 | 10 | i | 40*
O=C(CCCCn1c(=O)c2ccccc2n(Cc2ccc(F)cc2Cl)c1=O)NCc1ccco1 | 4 | -1 | 75* | i | 8
COc1ccccc1C1NC(=O)NC(C)=C1C(=O)Nc1cccc(C)c1C (stereo not drawn) | -4 | 3 | 1 | i | 1
CC(C)CC(=O)NC(=S)Nc1ccc(CN2CCOCC2)cc1 | -6 | -8 | 3 | i | 2
O=C(Nc1ccc(N2CCCCC2)c(S(=O)(=O)Nc2ccccc2Cl)c1)c1cccnc1 | 23 | 4 | -19 | i | 6
CC1C(c2ccccc2)OCCN1C(=S)NC(=O)c1ccccc1 (stereo not drawn) | -4 | -2 | -38 | i | -9
COC(=O)[C@]12CCCCC=C1N(Cc1ccccc1)C(=O)[C@H](CC(=O)NCCCN1CCCC1=O)C2 | -4 | -2 | / | i | -9
COC(=O)C1CC2=C(CCCC2=O)N(Cc2ccccc2)C1=O (stereo not drawn) | -5 | 0 | -4 | i | 12
COc1cccc(NC(=O)c2cc(OC)c(OC)c(OC)c2Br)c1 | -6 | -2 | 6 | i | -2
CCOC(=O)C(=CN(CCc1ccccc1)CC(=O)OC)C(=O)OCC | -11 | -2 | 0 | i | 26*
Cn1c(N)c(C(=O)COC(=O)/C=C/c2ccc(Cl)c(Cl)c2)c(=O)n(C)c1=O | 5 | -4 | -17 | i | 25*
COc1cc(/C=C2\C(=N)N3N=C(S(C)(=O)=O)SC3=NC2=O)ccc1OCCOc1ccc(C)cc1 | 15 | 33* | 72* | i | -49
CC(=O)NC(Cc1cccc(F)c1)C(=O)NC1CCN(c2ncccc2[N+](=O)[O-])CC1 (stereo not drawn) | -2 | 3 | 36 | i | -2
Cc1ccc(S(=O)(=O)/N=C2\C=C(Nc3cccc(C(=O)O)c3)C(=O)c3ccccc32)cc1 | 15 | 10 | 38 | i | 45*
COc1ccc2[nH]c(=O)c(C(c3nnnn3CC3CCCO3)N3CCCCC3)cc2c1 (stereo not drawn) | -4 | -2 | 5 | i | 26*
SMILES | FAS-TE inh | NadD inh | CRFR2-BP antag | Myeloid diff MLP | NRP1-CendR mod
CC1CCCN(S(=O)(=O)c2ccc(C(=O)Nc3ccccc3-c3nc4ccccc4[nH]3)cc2)C1 (stereo not drawn) | 18 | 5 | -37 | i | 3
CCC(C(=O)Nc1ncn[nH]1)(C(F)(F)F)C(F)(F)F | -9 | -5 | 16 | + | 9
Cc1ccc(N=Nc2c(N)[nH]n3c(=O)cc(-c4ccccc4)nc23)cc1 | 11 | 55* | 59* | i | -7
Cc1ccc2cc3cc(C(=O)NC4CCCCC4)oc3nc2c1 | 10 | -3 | -14 | i | 4
COC(=O)c1cc2c(n1S(=O)(=O)c1ccc(C)cc1)C(=O)C(=O)c1[nH]cc(C(=O)OCc3ccccc3)c1-2 | 29 | 24 | 5 | / | 27*
O=C(NNC(=O)c1cc(-c2cccc(Br)c2)nc2ccccc12)c1csc(N2CCOCC2)n1 | 18 | 24 | 5 | i | -6
COc1ccc(NC(=O)Nc2ccc(Br)cn2)cc1OC | -7 | 5 | -21 | i | 47*
CCN(CC)c1cc(C)c2cc(NC(=O)c3ccccc3OC)ccc2n1 | 23 | -6 | -10 | + | -8
COc1ccc(CNC(=O)CN2CCN(S(=O)(=O)c3cc(Br)ccc3Br)CC2)cc1OC | 5 | -7 | 60* | i | -3
CC1CCc2c(sc3ncnc(SCC(=O)Nc4ccc(C(=O)O)cc4)c23)C1 (stereo not drawn) | 32 | 11 | -7 | i | -13
CC(C)[C@H]1C(=O)Nc2ccccc2N1C(=O)N[C@@H](Cc1ccccc1)C(=O)N[C@@H](C(=O)O)c1ccccc1 | -2 | -5 | 1 | i | -1
Cc1ccc(S(=O)(=O)c2cc3c(=O)n4cccc(C)c4nc3n(C3CCCCC3)c2=N)cc1 | 7 | 13 | 8 | ? | -21
CCn1ncc(Cl)c1C(=O)Nc1cc([N+](=O)[O-])ccc1OC | 4 | 4 | 19 | i | -1
CCCN(CC(=O)Nc1ccccc1C)C(=O)c1cc2ccccc2oc1=O | -5 | -1 | -15 | i | 5
CN1C[C@@H]2[C@@H]3C(=O)N(Cc4ccccc4)C(=O)[C@@H]3[C@](Cc3ccccc3)(C1=O)N2C(=O)c1ccc(C(F)(F)F)cc1 | 4 | 9 | -6 | i | 7
CC(=O)c1cccc(S(=O)(=O)Nc2ccc3nc(C)sc3c2)c1 | -2 | -3 | 1 | i | -8
CN1C(=O)CN(CCN2CC(=O)N(C)C(=O)C2)CC1=O | -6 | -3 | -13 | i | -2
O=C(CCSc1nc2ccccc2s1)N/N=C/c1c(O)ccc2ccccc12 | 16 | 30* | -8 | ? | -12
CCOc1ccc(CCNC(=O)c2ccc(C)c(S(=O)(=O)N3CCOCC3)c2)cc1OCC | -6 | -5 | -10 | i | 0
O=C(COc1ccc(-c2ccccc2)cc1)N/N=C/c1ccccc1Br | 23 | 7 | -13 | i | -2
COc1ccc(C(C(=O)NC2CCCC2)N(C(=O)c2snc(-c3ccc(F)cc3)c2N)c2ccc(F)cc2)cc1 (stereo not drawn) | 8 | 14 | -2 | i | -2
CCN(CC)C(=O)CN1C(=O)/C(=C/c2ccccc2)SC1=S | -2 | -7 | 4 | i | 20*
O=C(NCCN1CCOCC1)c1cccc2c1C(=O)c1ccc(N3CCCC3)cc1S2(=O)=O | -19 | 5 | -15 | i | -126

Bioassay records deposited in PubChem BioAssay by several laboratories.
